Rows were chosen to be rich in hits. Some 4% of all compounds tested hit in one or more screens of this group.
TROY NFkB inh: blocks TROY-dependent signaling in reporter cells. AID 1347056. 360,000 compounds, 0.98% hits. inhibition, % at 10 µM. Q293 LMP1-TROYcd NF-kB luciferase reporter, 4 h;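 active = compounds whose plate-normalised and pattern-corrected inhibition of the luciferase reporter signal at the single screening dose is 50% or more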
TWEAK-Fn14 inh: inhibitors of TWEAK-Fn14 interaction signaling; TWEAK-stimulated Fn14 reporter cells, luciferase luminescence, 8 h; inhibition, % at 10 µM; 360,000 compounds, 2% hits; in the data active = inhibition above about 50%
HIF-2a inh: HIF-2a inhibition; 786-0 RCC cells HIF-2a reporter, luciferase luminescence, overnight; inhibition, % at 18.8 µM; 360,000 compounds, 0.72% hits;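 active = inhibition of the luminescence signal of 40% or more relative to plate controls, in a single-dose primary screen at 18.75 µM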
MITF TRPM1 inh: MITF TRPM1 promoter inhibition in SK-MEL-5 cells; 330,000 compounds, 0.83% hits; inhibition, % at 12.5 µM; SK-MEL-5 TRPM1 promoter luciferase, 24 h;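 active = mean inhibition across replicates of 60% or more, whatever share of single replicates reaches that level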
Peg3 promoter: Peg3 promoter activity inhibition; 360,000 compounds, 1.7% hits; AID 588405; HeLa PEG-Prom luciferase reporter, luminescence, overnight; inhibition, % at 20 µM;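 active = inhibition of at least 50% at 20 µM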
LMP1 NFkB inh: reduces LMP1-driven NF-kappaB luciferase signal. LMP1-induced NF-kappaB luciferase reporter cells, luminescence. 350,000 compounds, 0.69% hits. inhibition, % at 12.5 µM; in the data active = inhibition above about 41%;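 also: 0% = neutral control wells and 100% = reference inhibitor control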
Active calls of the source: *; . = not tested or not shown.

SMILES	TROY NFkB inh	TWEAK-Fn14 inh	HIF-2a inh	MITF TRPM1 inh	Peg3 promoter	LMP1 NFkB inh
Cc1ccc2nccc(C(=O)N3CCCC(N4CCN(c5ccc(F)cc5)CC4)C3)c2c1 (stereo not given)	76*	7	19	12	5	4
Cc1cccc(C)c1NC(=O)Nc1nc(C(N)c2ccccc2Cl)cs1 (stereo not given)	9	-2	20	.	2	.
COc1ccc(S(=O)(=O)N2CCCCCC2)cc1C(=O)OCc1cccc(OC)c1OC	21	23	1	0	51*	46*
COc1cccc(N2CCN(CC(=O)Nc3nnc(-c4ccccc4)s3)CC2)c1	29	55*	3	-5	14	14
CC(C)(C)OC(=O)N(CCc1ccccc1)Cc1ccc(OCc2cccc(NC(=O)C3CCCC3)c2)cc1	-8	4	-1	3	-11	-6
CCCCN1C(=O)C(CC(=O)NCCN2CCOCC2)CC(C(=O)N(C)C)=C1C (stereo not given)	1	-5	2	.	9	-1
c1ccc(C2(CN3CCNC[C@H]3Cc3cccc4ccccc34)CC2)cc1	-12	15	10	.	79*	0
COc1ccc(-c2nc3ccccc3c(C(=O)Nc3ccc(S(=O)(=O)Nc4cc(C)on4)cc3)c2C)cc1	19	51*	6	9	27	50*
CC(C)c1ccc(NC(=O)Nc2nc(C(N)COCc3ccccc3)cs2)cc1 (stereo not given)	15	-14	26	.	110*	.
CCCC(=O)NC1=C(Cl)C(=O)c2ccccc2C1=O	20	15	95*	101*	98*	-7
CCOC(=O)c1ccc(N/C=C\C(=O)c2cccc(OC)c2)cc1	10	-15	-129	-86	-175	-23
CCN(Cc1ccccc1)c1ccc(/C=N/NC(=O)c2cccc(S(=O)(=O)N3CCOCC3)c2)cc1	26	69*	19	1	13	17
O=C(NNC(=O)c1cc(Br)c(Br)s1)c1ccncc1	4	11	-22	-10	-19	-3
O=C(CNC(=S)N(Cc1ccccc1F)C1CCCCC1)NCCCN1CCOCC1	11	85*	-8	-5	-1	4
CCCCN1C(=O)C(=O)N(CC(=O)c2cc(C)n(C3CC3)c2C)C1=O	-6	6	-89	-31	-139	-6
C[C@H](CO)N1C[C@H](C)[C@@H](CN(C)C(=O)c2cnccn2)Oc2cc(C#CCC3CCCC3)ccc2S1(=O)=O	-1	-31	5	.	9	2
COc1ccc(-n2c(C)c(C)c3c(NCCCO)ncnc32)cc1	-31	3	-117	-30	-77	-11
O=C(Nc1ccc(S(=O)(=O)Nc2ncccn2)cc1)C12CC3CC(CC(Cl)(C3)C1)C2	-10	5	4	4	4	-1
COc1ccccc1N(CC(=O)N/N=C/c1ccc(OCC(=O)NCc2ccco2)cc1)S(=O)(=O)c1ccc(C)cc1	7	18	30	-1	43	-6
Cc1ccc(N2CC3=C(C2=O)C(c2ccccc2)NC(=O)N3C)cc1 (stereo not given)	6	2	3	5	2	-6
O=C(Nc1ccc(N2CCN(c3ccc(O)cc3)CC2)cc1)Oc1ccccc1	20	18	-28	-4	7	-13
Cc1cc(C)c(NC(=O)CNC(=O)COC(=O)/C=C/c2cccs2)c(C)c1	-16	-9	17	0	10	4
CCN(CC)C(=O)c1cccc(-c2csc(C(C)(O)c3cccc(F)c3)n2)c1 (stereo not given)	38	53*	16	.	40	.
COc1cc(/C=C/C(C)=O)cc(OC)c1OC	0	10	8	0	-1	4
CCC(=O)N1CCN(c2cc(C)ccc2C)CC1	-9	76*	6	-9	2	2
SMILES	TROY NFkB inh	TWEAK-Fn14 inh	HIF-2a inh	MITF TRPM1 inh	Peg3 promoter	LMP1 NFkB inh
Cc1ccc(-n2ncc(-c3n[nH]c(=S)o3)c2N)cc1C	-17	-14	-36	.	-18	4
C/C(=N\OC(=O)Nc1ccc(Cl)cc1)c1ccc(F)c(F)c1	-35	-29	-121	-25	-58	-10
COc1ccc(C(=O)c2[nH]c(N)c(C(=O)NCCc3c[nH]c4ccccc34)c2-c2ccc(OC)c(OC)c2)cc1	-7	25	19	.	.	.
COc1ccccc1-n1cccc1C=O	90*	3	9	1	9	9
O=C(Nc1cccc(C(F)(F)F)c1)Oc1ccc(Cl)c2cccnc12	48	74*	-32	11	40	11
CCOC(=O)C1CCN(Cc2ccc(F)cc2F)CC1	-19	13	8	-2	-5	2
Cc1ccc2c(c1)c1c3n2CCN(CC(N)=O)C3CCC1 (stereo not given)	-30	24	-72	1	42	1
COc1ccc(/C=N/Nc2nc(-c3cccc(S(=O)(=O)N4CCCC4)c3)cs2)cc1OC	17	13	-38	-10	-20	15
COc1ccc(C)cc1S(=O)(=O)N(CC(=O)Nc1cc([N+](=O)[O-])ccc1C)c1ccc(C)c(C)c1	1	10	23	-7	10	49*
CC(C)(C)OC(=O)N1CCCC(C(=O)Nc2cccc(C(=O)NCCc3ccccc3)c2)C1 (stereo not given)	-52	100*	-206	-15	-94	-13
COc1ccc(C2c3c(ncn(CCN4CCOCC4)c3=N)Oc3ccc4ccccc4c32)cc1OC (stereo not given)	14	-59	-16	5	78*	-3
Cc1nc(C)n(C(C)CNC(=O)c2ccccc2)n1 (stereo not given)	-5	4	18	8	5	-9
O=C1C=C(N2CCCCC2)c2ccccc2C1=O	-1	14	46*	.	100*	.
Cc1ccccc1Nc1ccc2nonc2c1[N+](=O)[O-]	3	13	17	6	19	5
Cc1cc(CSc2ccccc2)ccc1NC(=O)c1ccc(Cl)c([N+](=O)[O-])c1	-6	-25	9	-2	64*	2
CCOC(=O)N1CCC(NC(=O)c2ccc3c(c2)N(C)C(=O)/C(=C/c2cccc(OC)c2)S3)CC1	61*	75*	21	51	29	4
CC(C)c1ccc(C2C3=C(CC(C)(C)CC3=O)NC3=C2C(=O)c2ccccc23)cc1 (stereo not given)	36	61*	-14	17	21	-10
Cc1cc(-c2nnc(SCC(=O)Nc3ccccc3C(F)(F)F)o2)c(C)n1-c1ccccc1	70*	92*	12	-7	-27	15
COC(=O)c1cn(NC(=O)C2CCC(C)CC2)c(=O)c2ccccc12 (stereo not given)	2	-4	2	1	4	15
COc1cccc(S(=O)(=O)NCc2ccc(C(=O)Nc3ccc(Cl)cc3)cc2)c1	36	41	4	4	9	15
CC1(c2ccccc2)NC(=O)N(CC(=O)N2CCN(S(=O)(=O)c3c(F)cccc3F)CC2)C1=O (stereo not given)	5	12	7	-8	-10	3
CCOC(=O)C1=C(COC(=O)/C=C/c2cccc(OC)c2OC)NC(=O)NC1C (stereo not given)	-13	-5	-51	-17	-25	7
COc1ccc(NC(=O)C#Cc2ccccc2)cc1OC	-3	95*	-52	-2	-192	-14
